In the library only some 2.7% were active in any assay of this set; here they are far more common.
A549 tox – Nrf2 qHTS screen for inhibitors: counterscreen for cytotoxicity. A549 ARE-Fluc cells, CellTiter-Fluor viability, 18-24 h. Potency, µM (top dose mostly 46 µM), for inactives: at the top dose activity change, negative = cytotoxicity, usual class: inhibitors. hit rate 0.16% among 390,000; further: potency means the concentration at half of the fitted maximal effect; on the % scale 0 is the no-effect control and ±100 the full control effect
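Cytotoxicity counterscreen: CellTiter-Fluor fluorescence was measured in A549 ARE_Fluc cells after 18-24 h of compound exposure in a concentration series. The subsequent BugLite luminescent read reports ARE-luciferase activity.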
Nrf2 block – Nrf2 qHTS screen for inhibitors. Potency, µM (doses to about 46 µM), for inactives: at the top dose activity change, negative = inhibition, usual class: inhibitors. hit rate 2.1% among 360,000. A549 ARE-Fluc reporter, luciferase luminescence, 18-24 h. AID 504444, 2011; further: potency means the concentration at half of the fitted maximal effect; on the % scale 0 is the no-effect control and ±100 the full control effect; nearly all actives have a fitted effect of over 60% in size
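In this cell-based qHTS, ARE-driven firefly luciferase in A549 cells reports Nrf2 activity; the luminescent signal after BugLite lysis is the measured value, with a prior CellTiter-Fluor read for cell health.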
12-LOX inh – Primary qHTS assay for inhibitors of human arachidonate 12S-lipoxygenase (ALOX12): Round 2. Polyunsaturated fatty acid lipoxygenase ALOX12 (Homo sapiens), P18054. purified 12hLO, xylenol orange hydroperoxide absorbance. Potency, µM (top dose mostly 108 µM), for inactives: at the highest dose activity change, negative = inhibition, most hits filed as inhibitors. hit rate 1.1% among 580,000; further: potency means the concentration at half of the fitted maximal effect; on the % scale 0 is the no-effect control and ±100 the full control effect
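Purified human 12hLO (150 nM final) in 25 mM Hepes, 0.01% Triton X-100, pH 7.0 was preincubated 15 min at room temperature with compound. Then 40 uM arachidonic acid was added, 30 min. Hydroperoxide was read by Fe-XO absorbance ratio 573/405 nm.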
Nrf2 ARE act – qHTS of Nrf2 Activators; AREc32 ARE-luciferase reporter (MCF7-derived line), luminescence, 24 h; Potency, µM (series often up to 46.1 µM), without a hit: top-dose activation, actives largely listed as activators; hit rate 0.31% among 410,000; AID 624171, 2012; further: potency means the concentration at half of the fitted maximal effect; % of control where 0% means no effect; nearly all actives have a fitted effect of over 65% in size
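Luciferase luminescence (Steady-Glo, 30 min at room temperature) served as the read-out of ARE activation in AREc32 cells treated with compounds for 24 hr at 37 deg C.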
ERG Ets-DNA blk – qHTS for Small Molecule Inhibitors of the ERG Ets/DNA interaction. hit rate 0.028% among 370,000. fluorescence polarization, His-ERG Ets domain / labelled DNA. Potency, µM (highest dose often 76.9 µM), for the others: top-dose FP activity, negative = inhibition, usual class: inhibitors; active means well fitted inhibition curve with a large enough effect in the polarisation, with a control signal flat; inconclusive means small, poorly fitted or top-dose-only effect, or effect the other way, or a change in a side signal; inactive means no such curve, though single readings can be large or run the other way; the % refers to the polarisation;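 further: polarization taken with two DNA probes labelled with fluorescein and Texas red; potency means the concentration at half of the fitted maximal effect; % of control where 0% means no effect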
Target sequence (P11308 whole entry, looked up, the tested form may be a part): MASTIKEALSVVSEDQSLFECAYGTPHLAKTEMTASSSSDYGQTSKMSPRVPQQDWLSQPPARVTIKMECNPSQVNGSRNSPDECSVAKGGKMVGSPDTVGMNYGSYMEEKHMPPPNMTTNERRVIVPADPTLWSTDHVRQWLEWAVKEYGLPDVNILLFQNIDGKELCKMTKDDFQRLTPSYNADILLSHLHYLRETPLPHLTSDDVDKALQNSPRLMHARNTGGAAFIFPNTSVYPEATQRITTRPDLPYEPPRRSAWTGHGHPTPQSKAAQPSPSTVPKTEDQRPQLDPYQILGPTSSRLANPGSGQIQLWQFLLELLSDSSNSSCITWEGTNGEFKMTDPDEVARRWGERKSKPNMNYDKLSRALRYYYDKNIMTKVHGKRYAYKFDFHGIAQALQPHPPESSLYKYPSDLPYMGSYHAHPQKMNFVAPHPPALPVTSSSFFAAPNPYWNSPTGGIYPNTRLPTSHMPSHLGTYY
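His-tagged ERG Ets domain (1 uM in the protein solution; 300mM KCl, 50mM Tris-HCl, 1mM EDTA, 1mM DTT, pH 7.5) received compound, then a probe mix of 5 nM fluorescein-DNA and 100nM Texas-615-DNA. Fluorescence polarization was read for both dyes.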
LDHA inh – qHTS assay for inhibitors of human lactate dehydrogenase | L-lactate dehydrogenase A chain (Homo sapiens), P00338 | purified LDHA, NADH/diaphorase-resazurin fluorescence; hits give low values | activity change, % (values are at about 110 or 230 µM) | hit rate 0.15% among 480,000 | AID 1347041, 2019; in the data active means activity change below about -30%; inconclusive means mostly about -25% to -30%;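 further: plate controls were DMSO wells for no effect and wells without enzyme for full effect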
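LDH5 2 nM; NADH 0.06 mM, pyruvate 0.2 mM; 200 mM Tris pH 7.4, EDTA, Tween-20; 5 min RT. Detection: diaphorase 0.133 mg/mL + resazurin 37 µM, fluorescence ex540/em590 at 0 and 20 min; normalized to enzyme-free and DMSO wells.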
The depositor's hits bear a star; ? = inconclusive; . = no result shown; [ ] = dose if it differs, or a comment. Unless noted, the call rests on the fitted dose curve; in most records, active means well fitted curve in the direction sought with a large enough effect; inconclusive means small, poorly fitted or top-dose-only effect, or another doubt; inactive means no such curve, though single readings can be large; an effect the other way counts as inactive or inconclusive.

SMILES	A549 tox	Nrf2 block	12-LOX inh	Nrf2 ARE act	ERG Ets-DNA blk	LDHA inh
CC1CCCN(c2oc(-c3ccc(Cl)cc3)nc2C#N)C1 (configuration not stated)	.	.	-43%	.	.	0
CSc1nnc(-c2ccccc2)c(-c2ccccc2)n1	-1%	1%	2%	0%	-6%	-1
O=C(O)c1ccc2cc(C(=O)O)[nH]c2c1	.	.	?	.	.	0
O=C1OCC2(CCN(Cc3c[nH]c4ccccc34)C2)N1Cc1ccccc1 (configuration not stated)	.	.	50µM*	.	.	.
O=C(OCC(=O)N1CCCC1)c1cc(-c2ccco2)nc2ccccc12	.	.	6.3µM*	.	.	10
O=C(Nc1c(-c2ccccc2)nc2ccccn12)c1cccc(F)c1	-20%	-1%	15%	4%	13%	-31*
CC(NC(=O)c1ccc(Cl)o1)c1nc(-c2ccc(F)cc2)no1 (configuration not stated)	.	.	-26%	.	.	1
CCC(=O)N1c2ccc(S(=O)(=O)NCCc3ccccc3)cc2CC1C (configuration not stated)	-9%	23µM*	-25%	-1%	13%	-14
COc1ccc(NC(=S)NC(NC(=O)c2cccc(Cl)c2)C(Cl)(Cl)Cl)c([N+](=O)[O-])c1 (configuration not stated)	?	26µM*	?	11%	4%	1
CCc1c(C)sc(NC(C)=O)c1C#N	.	.	32µM*	.	.	6
O=C(CC1CCCCC1)N1CCC2(CC1)NC(=O)N(c1ccccc1)N2	.	.	7.1µM*	.	.	.
O=C(OCC(=O)c1ccccc1Cl)c1ccc(OCc2ccccc2)cc1	.	.	21%	.	.	-5
CCOc1ccccc1C(=O)NC1CCCN(c2cc(-c3ccc(Cl)cc3)[nH]n2)C1 (configuration not stated)	.	.	30%	.	.	.
Cc1cccc(OCCCCn2c(C3CC(=O)N(c4ccccc4Cl)C3)nc3ccccc32)c1 (configuration not stated)	?	?	-14%	0%	5%	-2
OC[C@@H]1O[C@H](CNCc2ccc(F)cc2)[C@H](N2CCCC2)[C@@H]1O	.	.	-3%[176 µM]	.	.	.
CCCNc1c(NC(=O)Nc2ccccc2OCC)c(=O)oc2ccccc12	.	.	?	.	.	-30*
Cc1cccc2[nH]c3c(N4CC=C(c5ccc(F)cc5)CC4)ncnc3c12	-10%	21µM*	98%	6%	-5%	-1
COc1cccc(N=C2SC(C(=O)Nc3ccc(F)cc3)CC(=O)N2C)c1 (configuration not stated)	?	21µM*	-14%	0%	.	-1
NC(=S)N/N=C1/CCCCC1c1ccccn1 (configuration not stated)	.	.	?	.	.	3
CCn1c(C)[n+](CCCS(=O)(=O)[O-])c2cc(Cl)c(Cl)cc21	-1%	5%	32%	0%	-1%	-46*
Cc1ccc(S(=O)(=O)Nc2cccc3ncccc23)cc1	2%	-28%	-1%	-1%	-16%	-1
CC(C)c1nc(-c2ccccc2NS(=O)(=O)c2ccccc2Br)n[nH]1	.	.	?	.	.	1
O=C1/C(=C\c2ccc(Cl)c(Cl)c2)CN(C(=O)CCN2CCOCC2)C/C1=C/c1ccc(Cl)c(Cl)c1	21µM*	?	?	?	1%	-5
CCN1CCN(CC(=O)Nc2cc(C)on2)CC1	5%	1%	?	0%[9.22 µM]	10%	-25
CC(C)(C)c1ccc(Cc2n[nH]c(=S)[nH]c2=O)cc1	1%	?	16µM*	0%	4%	1
SMILES	A549 tox	Nrf2 block	12-LOX inh	Nrf2 ARE act	ERG Ets-DNA blk	LDHA inh
Cc1cccc(C(=O)N2CCC(c3nc4cc(C(F)(F)F)ccc4s3)CC2)n1	.	.	?	.	.	-10
Cn1nnnc1Sc1ncnc2scc(-c3cccc4ccccc34)c12	-21%	?	-8%	7.1µM*	.	-6
Cc1cccc(C(=O)N/N=C2/CC(=O)CC(C)(C)C2)c1	.	.	-4%	.	.	3
Cc1ccc(-c2cc3c(=O)n(CCNC(=O)c4cccc(C#N)c4)ccn3n2)c(C)c1	.	.	6%	.	.	.
Cc1[nH]c2c(ccc3ccccc32)c1C	.	.	16µM*	.	.	1
Cc1nn(-c2ccccc2)nc1C(=O)c1c(C)[nH]n(-c2ccccc2)c1=O	?	21µM*	78%	0%	15%	0
CCOc1ccc(NC(=O)C(Sc2ccccc2)c2ccccc2)cc1 (configuration not stated)	.	.	-5%	.	.	3
CCn1ncc2c(C(=O)Nc3cccc(OC)c3)cc(-c3cccs3)nc21	.	.	?	.	.	2
CCCc1cc(=O)[nH]c(SCc2nc(-c3ccc(OC)cc3OC)no2)n1	.	.	-5%	.	.	5
CCOc1ccc(NC(=S)Nc2cc(C)[nH]n2)cc1	-1%	30%	40µM*	3%	-1%	-7
Cc1ccc(CNc2ccc(-c3nc(-c4ccncc4)no3)cc2[N+](=O)[O-])cc1	-13%	-3%	-9%	3%	6%	-7
CCN(CC)S(=O)(=O)c1cccc(NC(=O)CNc2cccc(S(=O)(=O)N3CCCC3)c2)c1	?	26µM*	-6%	0%	-6%	-8
CCc1ccc(CNC(=O)Cn2ccc3cc(S(=O)(=O)N4CCCCCC4)ccc32)cc1	-13%	-26%	-50%	6%	9%	0
COc1cc(NC(=O)c2cc(-c3ccccc3)nc3c2cnn3C(C)C)cc(OC)c1OC	?	?	.	-1%	-7%	-18
CCC(C)(C)c1ccc(OCCCC[n+]2ccc(C)cc2)c(C(C)(C)CC)c1	?	13µM*	?	-3%	23%	2
O=C(Cc1c[nH]c2ccccc12)OCc1c(Cl)cccc1Cl	.	.	-20%	.	.	-2
N#Cc1c(Nc2cccc(F)c2)sc(C(=O)c2ccc(Cl)cc2)c1N	-3%	6%	45µM*	20%	-2%	-2
O=C(COc1ccc2ccc(=O)oc2c1)NC(=O)NC12CC3CC(CC(C3)C1)C2	.	.	?	.	.	-7
O=C(NCC1CCN(c2ccc(S(=O)(=O)N3CCOCC3)cc2)CC1)Nc1ccccc1	-16%	15µM*	8%	4%	1%	-6
CC1=CC(C)(C)Nc2ccc(OC(=O)C(C)N3C(=O)c4ccccc4C3=O)cc21 (configuration not stated)	1%	26µM*	0%	-1%	1%	3
CCOC(=O)C1=C(C)C(c2cccc(Oc3ccccc3)c2)NC(=S)N1 (configuration not stated)	3%	?	40µM*	5%	-11%	3
CCc1c(C)sc2nc(NCC(C)O)n3nc(-c4ccco4)nc3c12 (configuration not stated)	.	.	?	.	.	-4
CCCCn1c(O)c(C2=Nc3ccccc3SC(c3ccc(O)cc3)C2)c(=O)[nH]c1=O (configuration not stated)	.	.	28µM*	.	.	-25
O=C(O)c1cccc2cccc(-c3c4ccc(=O)c(O)c-4oc4c(O)c(O)ccc34)c12	?	?	6.3µM*	0%	4%	9

Screens as filed in PubChem BioAssay.
